Consider 39 compounds from PubChem BioAssay AID493206 (National Center for Advancing Translational Sciences (NCATS), 2011).

“And” between values parts separate entries of the source, which are not always exact repeats. Equal values may be shown once. Inconclusive results are not listed. Values without a mark were called inactive. The source made the active and inactive calls. The call rests on the fitted dose curve; in most records, active means well fitted inhibition curve with a large enough effect; inconclusive means small, poorly fitted or top-dose-only effect; inactive means flat fitted curve, though single readings scatter.

The target of this assay is Dual specificity tyrosine-phosphorylation-regulated kinase 1A (Homo sapiens) (UniProt Q13627). Nature of the assay: Assay for Inhibitors of Dual-Specificity Tyrosine-(Y)-Phosphorylation Regulated Kinase 1A (Kinase-Glo assay): round 2 SAR. Conditions: recombinant DYRK1A, Kinase-Glo ATP depletion luminescence; series mostly up to 76.9 µM; activity, negative = inhibition: at the top concentration. From the text:
NIH Molecular Libraries Probe Production Centers Network [MLPCN] NIH Chemical Genomics Center [NCGC] MLPCN Grant: 1R03MH084827-01 PI Name: Tom Misteli NCGC Assay Overview: The CMGC group of protein kinases which includes CDK-like kinases (Clk) and Dyks are essential kinases found in all eukaryotes. Clks have been implicated to play a role in the regulation of alternative splicing; while Dyrks, in particular over expression of Dyrk1A, has been linked to diseases as Down syndrome (DS; OMIM 190685) and Alzheimer disease (AD; OMIM 104300). Among the members of the CMGC group, the Clks and the Dyrks are very closely related therefore to determine validity and selectivity of an active compound observed in the CLK4 qHTS screen (AID:1770), a bioluminescent counter-screen against Dyrk1A was developed. In addition, potent and selective compounds against Dyrk1A were identified to further assess the role of this enzyme in DS and AD. Dyrk1A (Invitrogen, cat # PV3785) was assayed using ATP and DYRKtide (AnaSpec, cat# 62698) as substrates. Promega Kinase-Glo (cat# V6712) technology was used to detect the residual ATP following kinetic reaction. The Kinase-Glo Plus contains Ultra-Glo [5] luciferase and D-luciferin which generates a bioluminescence signal from the remaining ATP. No enzyme and harmine (Sigma, cat # 286044-1G), a compound shown to inhibit Dyrks were used as a positive control; while DMSO treatment was used as a negative control.
NCGC Assay Protocol Summary: Two uL/well of substrate solution (8uM Dyrktide, 2uM ATP, 25mM Tris-HCl pH 7.5, 10mM MgCl2 , 0.5mM EGTA, 5mM cystein, 0.01% Triton X-100 final concentration) was dispensed into 1536-well assay plates (Greiner, solid white, medium-binding plates) with Aurora Discovery BioRAPTR Flying Reagent Dispenser (FRD, Beckton-Dickenson). Compound solution (23 nL) was transferred to the assay plate using Kalypsys pin tool equipped with a 1536-pin tool. One uL/well enzyme solution (5nM Dyrk1A, 25mM Tris-HCl pH7.5, 10mM MgCl2, 0.5mM EGTA, 5mM cystein, 0.01% Triton X-100 final concentration) was then added using FRD yielding a total kinase reaction volume of 3uL/well. After 2 hours of room temperature incubation, 3uL Kinase-Glo detection reagent was added for a final assay volume of 6uL/well. The plates were spun for 30 seconds (1000 rpm) and incubated at ambient temperature for 2 minutes followed by a luminescence read using Perkin Elmer ViewLux plate reader at 3 seconds exposure time and 2x binning.
In the case of `COc1cccc(-c2ccc3ncnc(NCc4cccc(F)c4)c3c2)c1`, the Potency is 4.63 µM (active). Turning to `Cc1csc(CNc2ncnc3ccc(-c4ccc5c(c4)OCCO5)cc23)c1`, the Potency was 1.64 µM (active). In the case of `c1cncc(CNc2ncnc3ccc(-c4ccc5c(c4)OCO5)cc23)c1`, the Potency was 0.412 µM (active).

Consider `OCc1ccc(-c2ccc3ncnc(N4CCOCC4)c3c2)o1`, for which the Potency is 16.4 µM (active). Take `Clc1cccc(-c2ccc3ncnc(NCc4cccnc4)c3c2)c1`: the Potency was 18.4 µM (active).

Regarding `Cc1ccc(CNc2ncnc3ccc(-c4ccc([C@@H](C)O)o4)cc23)o1`, the Potency is 26 µM (active) and 16.4 µM (active) and 23.2 µM (active). `CN(Cc1ccco1)c1ncnc2ccc(-c3ccoc3)cc12`: the Potency is 0.207 µM (active). As to `CN(CC1CCCO1)c1ncnc2ccc(-c3ccc4c(c3)OCO4)cc12` (centres undefined), the Potency was 0.26 µM (active). As for `O=C(O)c1ccc(-c2ccc3ncnc(NCC4CCCO4)c3c2)o1` (centres undefined), the Potency was 23.2 µM (active). As for `Cc1cccc(CNc2ncnc3ccc(-c4cccnc4)cc23)c1`, the Potency was 29.2 µM (active).

On to `CCCNc1ncnc2ccc(-c3ccc4c(c3)OCO4)cc12`, for which the Potency was 0.184 µM (active).

Take `CN(C)CCCNc1ncnc2ccc(-c3ccc4c(c3)OCO4)cc12`: the Potency is 8.23 µM (active). On the same count and under the same terms, for `CN(CC1CCCCO1)c1ncnc2ccc(-c3ccc4c(c3)OCO4)cc12` (centres undefined) the value was 0.292 µM (active). As to `Clc1cccc(-c2ccc3ncnc(NCc4ccc5c(c4)OCO5)c3c2)c1`, the “activity, negative = inhibition” value is -15.5%. Regarding `c1coc(CNc2ncnc3ccc(-c4ccc5c(c4)OCO5)cc23)c1`, the Potency is 0.207 µM (active). Take `CS(=O)(=O)CCNCc1ccc(-c2ccc3ncnc(Nc4ccc(OCc5cccc(F)c5)c(Cl)c4)c3c2)o1`: the “activity, negative = inhibition” value was -4.73%.

In the case of `Cc1csc(CNc2ncnc3ccc(-c4ccc5c(c4)OCO5)cc23)n1`, the Potency is 0.207 µM (active).

With `Cc1csc(CNc2ncnc3ccc(-c4cccnc4)cc23)c1`, the Potency is 23.2 µM (active). On to `CCNC(=O)c1ccc(-c2ccc3ncnc(NCc4nccs4)c3c2)o1`, for which the Potency is 10.4 µM (active).

Turning to `c1nc(NCc2ccc3c(c2)OCO3)c2cc(-c3ccc4c(c3)OCCO4)ccc2n1`, the Potency is 4.12 µM (active). Turning to `Fc1cccc(CNc2ncnc3ccc(-c4ccccc4Cl)cc23)c1`, the Potency is 16.4 µM (active). With `c1cncc(-c2ccc3ncnc(NCc4cccs4)c3c2)c1`, the Potency was 23.2 µM (active). Turning to `Cn1cncc1CNc1ncnc2ccc(-c3ccc4c(c3)OCO4)cc12`, the Potency is 0.463 µM (active). Consider `C[C@@H](O)c1ccc(-c2ccc3ncnc(NCc4cccs4)c3c2)o1`, for which the Potency was 23.2 µM (active).

Consider `Cc1cccc(CNc2ncnc3ccc(-c4ccc5c(c4)OCCO5)cc23)c1`, for which the Potency was 3.68 µM (active). For `CC(O)c1ccc(-c2ccc3ncnc(NCCc4cnc[nH]4)c3c2)o1` (centres undefined), the Potency is 23.2 µM (active). As for `COc1cccc(-c2ccc3ncnc(NCc4cccc(C)c4)c3c2)c1`, the Potency is 8.23 µM (active).

For the compound `c1cncc(CNc2ncnc3ccc(-c4ccc5c(c4)OCCO5)cc23)c1`, the Potency is 1.16 µM (active). Turning to `CN(CC1CCCCC1)c1ncnc2ccc(-c3ccc4c(c3)OCO4)cc12`, the Potency was 0.26 µM (active). In the case of `c1csc(CNc2ncnc3cc(-c4ccc5c(c4)OCO5)ccc23)c1`, the Potency was 26 µM (active). As for `CN(CC(=O)O)c1ncnc2ccc(-c3ccc4c(c3)OCO4)cc12`, the Potency is 8.23 µM (active). Take `Cc1cccc(-c2ccc3ncnc(NCc4cccc(F)c4)c3c2)c1`: the Potency is 13 µM (active).

Consider `c1csc(CNc2ncnc3ccc(-c4ccc5c(c4)OCO5)cc23)c1`, for which the Potency was 0.184 µM (active). Take `Cc1cccc(CNc2ncnc3ccc(-c4ccoc4)cc23)c1`: the Potency is 3.68 µM (active). Take `CCNC(=O)c1ccc(-c2ccc3ncnc(NCCc4cnc[nH]4)c3c2)o1`: the Potency is 11.6 µM (active). `Cc1cccc(-c2ccc3ncnc(NCc4cccs4)c3c2)c1`: the Potency was 18.4 µM (active). As for `c1nc(N2CCNCC2)c2cc(-c3ccc4c(c3)OCO4)ccc2n1`, the Potency is 5.19 µM (active). With `Fc1cccc(CNc2ncnc3ccc(-c4ccoc4)cc23)c1`, the Potency is 0.823 µM (active). Same read-out and setting: as for `CN(CCc1ccco1)c1ncnc2ccc(-c3ccc4c(c3)OCO4)cc12`, the figure is 0.292 µM (active).
